Measurements: PubChem BioAssay (Tox21)
Several values for one entry are separate records, joined by “and”; a condition that tells them apart may be missing. Equal values may be shown once. Inconclusive results are not listed. Activity calls are given as the source filed them. Unless noted, calls follow the shape of the dose curve; as a rule, active = well fitted curve in the direction sought with a large enough effect in the repeat runs; inconclusive = weak or mixed curves; inactive = no such curve, though single readings can be large; an effect the other way counts as inactive or inconclusive.

What was measured:
[1] = qHTS assay to identify small molecule antagonists of the retinoid acid receptor (RAR) signaling pathway - cell viability counter screen (AID 1159551); also: nearly all actives have a fitted effect of over 35% in size
Outline: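 C3RL4 RARE-luciferase cells, 1,000/well, incubated overnight, then dosed with compound plus 1 uM retinol (final). After 6 hr at 37 C, viability read by CellTiter-Glo ATP luminescence following 30 min at room temperature.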

[2] = qHTS assay to identify small molecule antagonists of the retinoic acid receptor (RAR) signaling pathway (AID 1159552; also: nearly all actives have a fitted effect of over 50% in size)
Outline: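 Using a RARE-driven luciferase construct in C3RL4 cells, retinol at 1 uM final provided the agonist stimulus while compounds were co-applied. After 6 hours at 37 C, luminescence was recorded to flag inhibitors of retinol signaling.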

[3] = qHTS assay to identify small molecule agonists of the retinoic acid receptor (RAR) signaling pathway (AID 1159553); also: potency is read from the fitted curve at half-maximal effect
Outline: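 C3RL4 RARE-luciferase cells were seeded at 1,000/well and grown overnight at 37 C, then exposed to compounds for 6 hr at 37 C, 5% CO2. Luciferase reagent was added and luminescence was read after 30 min at room temperature.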

[4] = qHTS assay to identify small molecule antagonists of the estrogen related receptor (ERR) signaling pathway from Tox21 library - cell viability counter screen (AID 1224834); also: nearly all actives have a fitted effect of over 30% in size; also: potency is read from the fitted curve at half-maximal effect
Outline: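 ERR reporter cells, 2,000 per well, rested 6 h, then exposed to compound in DMSO for 17.5 hours at 37 C. Viability read as fluorescence after 30 min with CellTiter-Fluor.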

[5] = biological target: Luciferin 4-monooxygenase (Photinus pyralis) (UniProt P08659); experiment: qHTS assay to identify small molecule inhibitors of firefly luciferase (AID 1224835); also: nearly all actives have a fitted effect of over 25% in size; also: potency is read from the fitted curve at half-maximal effect; as to activity change, negative = inhibition: series mostly up to about 120 µM
Outline: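 Biochemical qHTS: compounds run as interplate titrations against purified firefly enzyme, with D-luciferin and ATP each at its KM concentration. Light output recorded by CCD imaging.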

[6] = qHTS assay to identify small molecule agonists of the constitutive androstane receptor (CAR) signaling pathway - cell viability counter screen (AID 1224836); also: series mostly up to about 92 µM; nearly all actives have a fitted effect of over 45% in size
Outline: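 Multiplexed viability check: HepG2-CYP2B6-hCAR cells, 15-point compound dosing, 0.75 uM PK11195 final, 23 h at 37 C, CellTiter-Fluor fluorescence.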

[7] = qHTS assay to identify small molecule antagonists of the constitutive androstane receptor (CAR) signaling pathway - cell viability counter screen (AID 1224837); also: series mostly up to about 92 µM; nearly all actives have a fitted effect of over 45% in size
Outline: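 HepG2 cells stably carrying hCAR and CYP2B6-2.2kb reporter, stimulated with 50 nM CITCO and compounds at 15 concentrations for 23 h at 37 C. Viability measured by CellTiter-Fluor fluorescence.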

[8] = biological target: Nuclear receptor subfamily 1 group I member 3 (Homo sapiens) (UniProt Q14994); experiment: qHTS assay to identify small molecule antagonists of the constitutive androstane receptor (CAR) signaling pathway (AID 1224838); also: nearly all actives have a fitted effect of over 40% in size
Outline: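 HepG2 cells stably carrying hCAR and a CYP2B6-2.2kb luciferase reporter, seeded 4 hrs before compound (15 concentrations). Stimulated with 50 nM CITCO for 24 hr at 37 C. ONE-Glo luminescence read after 30 min at room temperature.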

[9] = biological target: Nuclear receptor subfamily 1 group I member 3 (Homo sapiens) (UniProt Q14994); experiment: qHTS assay to identify small molecule agonists of the constitutive androstane receptor (CAR) signaling pathway (AID 1224839); also: nearly all actives have a fitted effect of over 15% in size; also: potency is read from the fitted curve at half-maximal effect; as to activation: series mostly up to about 92 µM
Outline: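 Using human hepatoma HepG2 cells engineered with hCAR and a CYP2B6-2.2kb reporter, 15-concentration compound series were incubated 24 h alongside PK11195 at 0.75 uM final, with luminescence quantified afterwards.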

[10] = qHTS assay to identify small molecule antagonists of the estrogen related receptor signaling pathway with the pleiotropic PPARgamma coactivator (PGC) from Tox21 10K library - cell viability counter screen (AID 1224840; active = well fitted cell-killing curve with a large enough effect in the repeat runs, not every such curve was filed as active; also: nearly all actives have a fitted effect of over 40% in size)
Outline: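 PGC/ERR cells (2,000/well) plated 6 h, then compound-treated for 17.5 h at 37 C. Viability measured by CellTiter-Fluor fluorescence after 30 min at 37 C, multiplexed with the pathway assay.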

[11] = biological target: Thyrotropin receptor (Homo sapiens) (UniProt P16473); experiment: qHTS assay to identify small molecule agonists of the thyroid stimulating hormone receptor (TSHR) signaling pathway (AID 1224843; calls by dose curve; also: nearly all actives have a fitted effect of over 45% in size)
Outline: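 TSHR-HEK293 cells in agonist mode, 30 min room-temperature step, then cAMP measured by competitive HTRF (cAMP-d2 with anti-cAMP cryptate) after 1 h at room temperature. Tested at 15 concentrations in triplicate.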

[12] = qHTS assay to identify small molecule agonists of the hypoxia (HIF-1) signaling pathway - cell viability counter screen (AID 1224844; calls by dose curve; also: nearly all actives have a fitted effect of over 50% in size)
Outline: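 HRE-bla ME-180 cells, 2,000/well in 0.5% dialyzed FBS medium, treated 17 h at 37C with compounds. Viability read in the same wells as the bla reporter, by CellTiter-Glo luminescence after 30 min at room temperature.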

[13] = qHTS assay to identify small molecule antagonists of the estrogen related receptor (ERR) signaling pathway - cell viability counter screen (AID 1224818); also: series mostly up to about 46 µM
Outline: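 ERR cells, 2,000 per well, compound added after 6 h and incubated 17.5 h at 37 C. Viability read by CellTiter-Fluor fluorescence after a further 30 min at 37 C.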

[14] = qHTS assay to identify small molecule antagonists of the estrogen related receptor signaling pathway with the pleiotropic PPARgamma coactivator (PGC) cell viability counter screen (AID 1224822; also: series mostly up to about 46 µM)
Outline: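 PGC/ERR cells rested 6 h, then compound-treated 17.5 h at 37 C. CellTiter-Fluor added for 30 min at 37 C, viability measured by fluorescence intensity.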

[15] = qHTS assay to identify small molecule antagonists of the estrogen related receptor signaling pathway with the pleiotropic PPARgamma coactivator (PGC) from Tox21 10K library (AID 1224841; call rule not given here; also: actives are mostly falling curves and most rising ones were filed inactive; nearly all actives have a fitted effect of over 50% in size; also: potency is read from the fitted curve at half-maximal effect; as to activity, negative = inhibition: series mostly up to about 92 µM)
Outline: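 PGC/ERR cell line, 2,000 cells/well, pre-incubated 6 hours at 37 C, then exposed to compounds for 18 hours at 37 C; luciferase read with One-Glo luminescence after 30 min at room temperature.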

[16] = qHTS assay to identify small molecule agonists of the estrogen related receptor signaling pathway with the pleiotropic PPARgamma coactivator (PGC) from Tox21 10K library (AID 1224842); also: nearly all actives have a fitted effect of over 15% in size
Outline: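 PGC/ERR reporter cell line, 2,000 cells per well, incubated 6 h at 37 C before 23 nL compound in DMSO was added. After 18 h at 37 C, One-Glo luminescence read following 30 min at room temperature.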
% is scaled to controls: 0 for no effect and ±100 for the full control effect.

Thyrotropin receptor (Homo sapiens), sequence (P16473 whole entry, looked up): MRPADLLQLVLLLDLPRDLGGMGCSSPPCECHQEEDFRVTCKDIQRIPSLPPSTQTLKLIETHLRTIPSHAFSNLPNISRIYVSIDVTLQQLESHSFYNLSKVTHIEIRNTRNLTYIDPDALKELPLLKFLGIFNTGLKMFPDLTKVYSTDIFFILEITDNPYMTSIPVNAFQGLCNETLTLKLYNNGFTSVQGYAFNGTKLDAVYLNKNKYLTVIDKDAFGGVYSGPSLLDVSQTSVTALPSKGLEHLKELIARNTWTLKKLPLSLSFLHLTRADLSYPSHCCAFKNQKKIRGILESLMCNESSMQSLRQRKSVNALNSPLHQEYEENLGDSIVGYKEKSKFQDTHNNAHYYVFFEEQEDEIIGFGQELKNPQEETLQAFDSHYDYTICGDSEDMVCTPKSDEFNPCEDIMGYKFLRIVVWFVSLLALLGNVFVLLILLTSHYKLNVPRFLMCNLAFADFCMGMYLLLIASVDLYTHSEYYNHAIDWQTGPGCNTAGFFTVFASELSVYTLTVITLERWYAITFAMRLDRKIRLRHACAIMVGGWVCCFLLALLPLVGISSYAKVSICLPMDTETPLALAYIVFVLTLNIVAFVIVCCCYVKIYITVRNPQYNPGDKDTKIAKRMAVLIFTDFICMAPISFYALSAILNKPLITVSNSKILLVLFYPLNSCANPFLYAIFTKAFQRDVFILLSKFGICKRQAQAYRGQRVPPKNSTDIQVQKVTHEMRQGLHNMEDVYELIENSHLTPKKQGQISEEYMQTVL
Luciferin 4-monooxygenase (Photinus pyralis), sequence (P08659 whole entry, looked up): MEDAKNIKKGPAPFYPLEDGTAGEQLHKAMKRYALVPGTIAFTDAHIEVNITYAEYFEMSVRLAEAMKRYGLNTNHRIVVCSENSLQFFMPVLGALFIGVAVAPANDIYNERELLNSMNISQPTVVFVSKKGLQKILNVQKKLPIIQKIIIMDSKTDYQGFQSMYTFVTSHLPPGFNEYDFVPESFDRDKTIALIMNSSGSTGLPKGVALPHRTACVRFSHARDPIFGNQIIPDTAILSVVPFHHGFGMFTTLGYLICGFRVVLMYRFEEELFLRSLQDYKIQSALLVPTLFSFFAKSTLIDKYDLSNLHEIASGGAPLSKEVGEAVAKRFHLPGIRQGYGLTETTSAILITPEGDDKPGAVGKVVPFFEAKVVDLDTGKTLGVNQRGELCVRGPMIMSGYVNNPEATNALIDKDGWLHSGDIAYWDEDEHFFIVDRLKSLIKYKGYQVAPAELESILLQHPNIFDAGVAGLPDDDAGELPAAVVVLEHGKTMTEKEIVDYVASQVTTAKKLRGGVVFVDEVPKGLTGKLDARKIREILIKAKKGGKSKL
Nuclear receptor subfamily 1 group I member 3 (Homo sapiens), sequence (Q14994 whole entry, looked up): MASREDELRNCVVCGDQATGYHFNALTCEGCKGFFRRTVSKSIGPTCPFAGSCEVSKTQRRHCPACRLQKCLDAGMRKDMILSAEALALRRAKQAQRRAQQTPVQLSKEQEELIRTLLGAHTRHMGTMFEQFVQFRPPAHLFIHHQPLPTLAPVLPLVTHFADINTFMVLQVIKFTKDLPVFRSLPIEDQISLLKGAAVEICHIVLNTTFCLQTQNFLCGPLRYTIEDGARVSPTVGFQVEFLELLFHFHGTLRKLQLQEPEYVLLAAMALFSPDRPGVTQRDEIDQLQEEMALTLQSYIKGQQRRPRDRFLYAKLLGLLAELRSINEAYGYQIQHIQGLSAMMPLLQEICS

CN1C(=O)CN=C(c2ccccc2)c2cc([N+](=O)[O-])ccc21
inactive: Potency [1] | Potency [2] | Potency [3] | Potency [4] | Potency [5] | Potency [6] | Potency [7] | Potency [8] | Potency [9] | Potency [10] | Potency [11] | Potency [12]

Cc1nc(N(C)C)nc(OC(=O)N(C)C)c1C
inactive: Potency [1] | Potency [2] | Potency [3] | Potency [4] | Potency [5] | Potency [6] | Potency [7] | Potency [10] | Potency [11] | Potency [12]

Cc1ccccc1
inactive: Potency [1] | Potency [2] | Potency [3] | Potency [4] | Potency [5] | Potency [6] | Potency [7] | Potency [8] | Potency [9] | Potency [10] | Potency [11] | Potency [12]

O=C(O)CCCOc1ccc(Cl)cc1Cl
inactive: Potency [1] | Potency [2] | Potency [3] | outcome [13] | outcome [14] | Potency [6] | Potency [7] | Potency [8] | Potency [9] | Potency [10] | Potency [11] | Potency [12]

O=S(=O)(c1ccccc1)c1ccccc1
inactive: Potency [1] | Potency [2] | Potency [3] | Potency [4] | Potency [5] | Potency [6] | Potency [7] | Potency [8] | Potency [9] | Potency [10] | Potency [15] | Potency [16] | Potency [12]

CC(C)(c1ccccc1)c1cc(-n2nc3ccccc3n2)c(O)c(C(C)(C)c2ccccc2)c1
inactive: Potency [1] | Potency [2] | Potency [3] | Potency [4] | Potency [5] | Potency [6] | Potency [7] | Potency [8] | Potency [9] | Potency [10] | Potency [11] | Potency [12]

C1CCNCC1
inactive: Potency [1] | Potency [2] | Potency [3] | Potency [4] | Potency [5] | Potency [6] | Potency [7] | Potency [10] | Potency [11] | Potency [12]

CCC(C)Cl (configuration not stated)
inactive: Potency [1] | Potency [2] | Potency [3] | Potency [4] | Potency [5] | Potency [6] | Potency [7] | Potency [8] | Potency [9] | Potency [10] | Potency [11] | Potency [12]

C1CS1
inactive: Potency [1] | Potency [2] | Potency [3] | Potency [4] | Potency [5] | Potency [6] | Potency [7] | Potency [8] | Potency [9] | Potency [10] | Potency [16] | Potency [11] | Potency [12]
active: Potency [15] 19.8 µM

CCN(C(C)=O)c1cccc(-c2ccnc3c(C#N)cnn23)c1
inactive: Potency [1] | Potency [2] | Potency [3] | Potency [4] | Potency [5] | Potency [6] | Potency [7] | Potency [10] | Potency [11] | Potency [12]

O=C(O)C(F)(F)C(F)(F)C(F)(F)C(F)(F)C(F)(F)F
inactive: Potency [1] | Potency [2] | Potency [3] | Potency [4] | Potency [5] | Potency [6] | Potency [7] | Potency [8] | Potency [9] | Potency [10] | Potency [11] | Potency [12]

Nc1c(Br)cc(Br)c2c1C(=O)c1ccccc1C2=O
inactive: activity change, negative = cytotoxicity [1] 0.857% [at 19 µM] | activity, negative = inhibition [2] 12.6% [at 19 µM] | Potency [3] | viability change, negative = cytotoxic [4] -5.59% [at 19 µM] | activity change, negative = inhibition [5] -3.13% [at 23.6 µM] | viability change, negative = cytotoxic [6] -15% [at 19 µM] | activity change, negative = cytotoxicity [7] -15.6% [at 19 µM] | activity, negative = inhibition [8] 102% [at 19 µM] | activation [9] 7.31% [at 19 µM] | viability change, negative = cytotoxic [10] -14.9% [at 19 µM] | activity, negative = inhibition [15] 5.52% [at 19 µM] | activation [16] 0.394% [at 19 µM] | activation [11] -6.18% [at 19 µM] | activity change, negative = cytotoxicity [12] 1.81% [at 15.8 µM]

FC(F)OC(F)(F)C(F)Cl (configuration not stated)
inactive: Potency [1] | Potency [2] | Potency [3] | Potency [4] | Potency [5] | Potency [6] | Potency [7] | Potency [8] | Potency [9] | Potency [10] | Potency [11] | Potency [12]

FC(Cl)(Cl)C(F)(Cl)Cl
inactive: Potency [1] | Potency [2] | Potency [3] | Potency [4] | Potency [5] | Potency [6] | Potency [7] | Potency [8] | Potency [9] | Potency [10] | Potency [11] | Potency [12]

CC(C)c1ccc(NC(=O)N(C)C)cc1
inactive: Potency [1] | Potency [2] | Potency [6] | Potency [7] | Potency [8] | Potency [10] | Potency [15] | Potency [11] | Potency [12]
active: Potency [3] 13.7 µM | Potency [5] 71 µM | Potency [9] 48.5 µM

O=C1CC[C@@]2(O)[C@H]3Cc4ccc(O)c5c4[C@@]2(CCN3CC2CC2)[C@H]1O5
inactive: Potency [1] | Potency [2] | Potency [3] | Potency [4] | Potency [5] | Potency [6] | Potency [7] | Potency [8] | Potency [9] | Potency [10] | Potency [11] | Potency [12]

Cc1cnc(C2=NC(C)(C(C)C)C(=O)N2)c(C(=O)O)c1 (configuration not stated)
inactive: Potency [1] | Potency [2] | Potency [3] | Potency [4] | Potency [5] | Potency [6] | Potency [7] | Potency [10] | Potency [11] | Potency [12]

O=P(OCC(Br)CBr)(OCC(Br)CBr)OCC(Br)CBr (configuration not stated)
inactive: Potency [1] | Potency [2] | Potency [3] | Potency [5] | Potency [8] | Potency [9] | Potency [10] | Potency [11] | Potency [12]
active: Potency [4] 49.2 µM and 51.7 µM

CCOC(=O)NC(O)C(Cl)(Cl)Cl (configuration not stated)
inactive: Potency [1] | Potency [2] | Potency [3] | Potency [4] | Potency [5] | Potency [6] | Potency [7] | Potency [9] | Potency [10] | Potency [11] | Potency [12]

CCSCc1ccccc1OC(=O)NC
active: Potency [9] 27.3 µM
inactive: Potency [1] | Potency [2] | Potency [3] | Potency [5] | Potency [6] | Potency [7] | Potency [8] | Potency [10] | Potency [12]
